# An excerpt weighted towards active compounds, which were near 3.8% of everything screened.
# MT1-MMP txn act: MT1-MMP promoter transcription activation. HT1080 MT1-MMP promoter luciferase reporter, luminescence, overnight; active compounds read high. activation factor at 10 µM. hit rate 0.16% among 86,000;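 active = activation factor of at least 2 for MT1-MMP transcription at 10 µM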
# DAT uptake mod: modulates human dopamine transporter uptake under cocaine; AID 449768; B-score at 10 µM; LLC-PK1 hDAT cells, [14C]-dopamine uptake with cocaine IC80; actives deviate in either direction; hit rate 1.3% among 110,000;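 active = Z score or B-score, a plate-position-corrected score, falls beyond the plate's 99.7% confidence bounds, in either direction; inactive = both scores lie inside the 99.7% bounds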;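 also: scored against the spread of the other compound wells on the same plate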
# ERa coact pot: ER-alpha (human) coactivator binding potentiation; coactivator binding (% of control), % at 25.6 µM; TR-FRET ERalpha-LBD/SRC-Cy5 coactivator binding, 2 h; 100 = basal binding, no effect; hit rate 1.3% among 86,000; AID 639; in the data active = activity above about 200%;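 also: binding measured in presence of low estradiol as agonist stimulus; 0% = peptide alone without receptor and 100% = receptor with peptide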
# Target sequence (P03372 whole entry, looked up, the tested form may be a part): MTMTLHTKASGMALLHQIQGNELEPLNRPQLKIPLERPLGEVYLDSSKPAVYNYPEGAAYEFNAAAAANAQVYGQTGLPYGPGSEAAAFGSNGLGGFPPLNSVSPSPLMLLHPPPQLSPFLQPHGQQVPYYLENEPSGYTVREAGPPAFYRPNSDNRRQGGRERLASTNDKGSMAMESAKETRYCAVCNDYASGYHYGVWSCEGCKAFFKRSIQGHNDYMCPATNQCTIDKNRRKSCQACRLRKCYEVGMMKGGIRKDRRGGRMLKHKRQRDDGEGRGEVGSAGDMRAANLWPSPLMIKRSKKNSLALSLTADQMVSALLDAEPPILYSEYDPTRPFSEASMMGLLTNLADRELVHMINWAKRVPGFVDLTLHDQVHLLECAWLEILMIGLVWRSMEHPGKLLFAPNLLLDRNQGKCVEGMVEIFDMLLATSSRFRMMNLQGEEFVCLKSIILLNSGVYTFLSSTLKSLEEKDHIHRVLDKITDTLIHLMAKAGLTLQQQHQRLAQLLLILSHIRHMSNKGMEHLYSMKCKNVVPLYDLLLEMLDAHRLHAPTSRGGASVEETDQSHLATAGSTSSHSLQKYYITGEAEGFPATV
# ERa coact inh: blocks coactivator binding to human estrogen receptor alpha. AID 629. TR-FRET ER-alpha LBD / SRC-1 peptide, estradiol-bound. P03372. inhibition, % at 25.6 µM. hit rate 1.7% among 86,000; in the data active = inhibition above about 50%;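 also: 0% = receptor plus peptide control and 100% = peptide only without receptor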
# ERb SRC1 inh: ER-beta (human) coactivator binding inhibition | Q92731 | hit rate 1.3% among 86,000 | TR-FRET ER-beta LBD / SRC1-Cy5 peptide binding; receptor agonist-loaded with 1 µM estradiol | AID 633 | inhibition, % at 25.6 µM;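 active = compounds whose percent inhibition of the receptor-coactivator binding signal exceeds about 50% in the single-dose screen, limit read from the data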;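 also: 0% = receptor plus peptide wells without compound and 100% = peptide-only wells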
# * hit, by the source's call; / = not tested or not shown; [ ] = remark or other dose.
SMILES,MT1-MMP txn act,DAT uptake mod,ERa coact pot,ERa coact inh,ERb SRC1 inh
CCCc1cc(N2CCN(c3ccccn3)CC2)n2nc(C)c(-c3ccccc3)c2n1,1,-0.59,242*[fluorescence artefact?],5,25
COc1cc2c(cc1NC(=O)c1ccc3c(c1)OCO3)oc1ccccc12,2.1*,-0.66,162,4,-1
C=CCn1c(COc2ccccc2F)nnc1SCC(=O)NC(=O)NCc1ccco1,1.1,1.1,98,67*[fluorescence artefact?],54*
Cc1cc(C)n(-c2nc3ccccc3c(=O)n2OCCOc2ccccc2)n1,1.1,0.73,33,7,56*[fluorescence artefact?]
Cc1ccc(C)c2[nH]c(=O)c(C(c3nnnn3Cc3ccccc3)N3CCc4ccccc4C3)cc12 (stereo not drawn),1.2,1.1,294*[fluorescence artefact?],51*[fluorescence artefact?],50
Cc1nn(Cc2ccccc2Cl)c(C)c1C(=O)NCc1ccco1,1.1,-0.029,106,3,79*
Cc1onc(-c2c(Cl)cccc2Cl)c1C(=O)N/N=C(\N)COc1ccc(Cl)cc1,/,-0.76,/,/,/
COC(=O)c1cc2ccsc2n1Cc1nc(-c2ccc(Cl)cc2)oc1C,/,0.71,121,3,16
CN(CC(O)COc1ccc(S(=O)(=O)N2CCOCC2)cc1)C1CCCCC1 (stereo not drawn),1.1,-0.59,101,-5,78*
O=C(Cn1ncc2c3ccccc3n(Cc3ccccc3)c2c1=O)N1CCN(c2ncccn2)CC1,1.3,1.8*,171,3,-5
Cc1cc(Nc2cc(Cl)nc(Sc3ccc(NC(=O)C4CC4)cc3)n2)n[nH]1,/,-2.6*,/,/,/
CCn1c(SCC(=O)c2ccc3c(c2)Cc2ccccc2-3)nnc1-c1ccc(N)cc1,/,1.7*,/,/,/
CCOc1ccc(NC(=O)CN2CCN(CC(=O)c3ccc(OCC)cc3)CC2)cc1,1,2*,115,-7,-16
O=C(OCc1nnc(-c2ccccc2)o1)c1ccc(S(=O)(=O)NCc2ccco2)cc1,1,-0.72,110,53*[fluorescence artefact?],49
O=C(Nc1cccc(NC(=O)c2nccc3ccccc23)c1)c1ccco1,1.3,/,97,-1,-3
O=C1c2[nH]nc(-c3ccccc3O)c2C(c2cccc(Cl)c2)N1Cc1ccco1 (stereo not drawn),1.3,-0.78,27,20,13
CC(=O)Nc1ccc(OC(F)(F)C(F)F)c(NC(C)=O)c1,/,-0.23,/,/,/
COc1ccc(C(=O)OCc2cc3cccc(C)c3[nH]c2=O)cc1,0.9,0.17,217*[fluorescence artefact?],21,32
Cc1ccc2[nH]c(=O)c(-c3nc4cc(C)ccn4c3NCc3ccco3)cc2c1,1.2,-0.26,151,73*[fluorescence artefact?],39
COc1ccc(NC(=O)CN2C(=O)C(C)Oc3ccccc32)c(OC)c1 (stereo not drawn),1,2.3*,115,-1,-3
O=C(Cc1cccs1)Nc1ccccn1,1.2,/,72,56*,55*
O=S(=O)(NCc1cc(-c2ccccc2)no1)c1ccc(Cl)cc1,/,-0.75,/,/,/
CCOC(=O)CN(C(=O)CSc1nnc(CNc2ccc(C)cc2C)n1CC)c1ccccc1,1.1,/,97,-3,1
CCOc1ccc(NC(=O)C(C)Oc2ccccc2C(=O)Nc2ccc(C)c(Cl)c2)cc1 (stereo not drawn),/,2.7*,/,/,/
COc1ccc(OC)c(C2C(C(=O)c3cc4ccccc4o3)=C(O)C(=O)N2c2cc(C)on2)c1 (stereo not drawn),1.1,3.8*,102,6,8
SMILES,MT1-MMP txn act,DAT uptake mod,ERa coact pot,ERa coact inh,ERb SRC1 inh
O=C(Nc1cc(C(F)(F)F)ccc1N1CCCCC1)c1ccco1,1,0.5,693*[fluorescence artefact?],-9,2
NC(=O)C1(N2CCCCC2)CCN(c2nc(-c3ccc(Br)cc3)cs2)CC1,1,-1.5,108,71*,24
Cc1cc(C)n(-c2nc3ccccc3c(=O)n2OCC(N)=O)n1,1,-1.6,97,-3,-7
CC1CCN(C(=O)c2[nH]cnc2C(=O)N[C@@H](C)C(=O)OCc2ccccc2)CC1,/,-0.51,/,/,/
O=C(NC1CCCC1)c1ccc2nc[nH]c2c1,1.1,0.36,110,3,7
Nc1c(C(=O)c2ccccc2)oc2ccccc12,/,0.12,87,2,-7
c1ccc2c(c1)CCN2CCN1CCc2ccccc21,1.2,-1.2,140,-4,-1
CCc1nc(OCC(=O)c2ccccc2)c(C#N)c2c1COC(C)(C)C2,1.1,-1.4,87,5,6
C=CCn1c(=N)c(C#N)cc2c(=O)n3ccccc3nc21,1.3,-0.063,105,-19,-13
O=c1[nH]c2cc3c(cc2cc1C(c1nnnn1C1CCCC1)N1CCCc2ccccc21)OCCO3 (stereo not drawn),1,/,114,6,2
COc1cc(OC)c2c(O)c3c(c(-c4c5c(c(O)c6c(OC)cc(OC)cc46)CO[C@@H](C)[C@H]5O)c2c1)[C@H](O)[C@H](C)OC3,/,1.6,/,/,/
O=S(=O)(/N=C(/c1ccc(Cl)cc1)N1CCOCC1)c1ccc(Cl)cc1,/,2*,/,/,/
COC(=O)Cn1c(=NC(=O)C2CC2)sc2c(C)cc(C)cc21,1,-1.4,134,55*[fluorescence artefact?],-6
Oc1ccc(Cl)cc1-c1cc(-c2ccccc2)n[nH]1,1.4,-0.52,103,-10,2
NC(=O)[C@@H]1CCOc2c(I)cc([N+](=O)[O-])cc2C(=O)N[C@@H](CO)C(=O)NCC(=O)N1,/,0.31,/,/,/
Cn1nc(C(=O)Nc2c(-c3ccccc3)nc3sccn23)c2ccccc2c1=O,1.1,-0.17,85,62*[fluorescence artefact?],16
Cc1csc2nc(CCNS(=O)(=O)c3ccc4c(c3)OCCO4)cn12,/,-0.0056,58,54*,24
Cc1csc(NC(=O)CSc2nnc(-c3ccccn3)n2-c2ccc(C)c(C)c2)n1,1,2.7*,107,9,0
O=C(NCCN1CCOCC1)NC1(C(F)(F)F)Oc2ccc(Cl)cc2O1 (stereo not drawn),1.1,/,/,/,/
COC(=O)C1C(=O)C2=C(CC1C)NC(C)=C(C(=O)OC1CCCCC1)C2c1ccc(N(C)C)cc1 (stereo not drawn),1.1,0.28,223*,21,12
COc1ccc2c(c1)CC1c3c(cc4c(c3-2)OCO4)CC[N+]1(C)[O-] (stereo not drawn),/,0.93,/,/,/
O=C1C2CC=C(Cl)CC2C(=O)N1CCCCCCN1C(=O)C2CC=C(Cl)CC2C1=O (stereo not drawn),1.3,0.33,195,56*,44
CCCOC(=O)Cc1n[nH]c(=O)[nH]c1=O,1,-2.2*,/,/,/
COC(=O)c1ccc(C(NC(=O)OCc2ccccc2)/C(I)=C/[C@@H](C)C(=O)Nc2ccccc2)cc1 (stereo partly drawn),1.1,/,/,/,/
CCOc1cc(/C=C(/C#N)C(=O)Nc2ccc(O)cc2)cc(Br)c1O,/,-3.4*,/,/,/
COC(=O)C1=C(C)N(CCCC(=O)O)C(=O)NC1c1ccccc1Cl (stereo not drawn),1.1,0.2,/,/,/
COc1ccc(OC)c(CNC(=O)CCN2C(=O)COc3ccccc32)c1,1.2,1.6*,105,6,-9
CCOC(=O)CSc1nn(C)c(=S)s1,1.1,0.16,33,65*,21
